Measured values as given in PubChem BioAssay (NCATS).
Results filed as inconclusive are left out. A call without a number means that no potency is given here. Values without a mark were called inactive. Calls of active or inactive are those of the source. Calls come from the whole dose curve; as a rule, active = well fitted curve in the direction sought with a large enough effect; inconclusive = small, poorly fitted or top-dose-only effect, or another doubt; inactive = no such curve, though single readings can be large; an effect the other way counts as inactive or inconclusive. Where a SMILES comes first, the peptide text is derived from it. [ ]: non-standard residue; d: D form. ξ: configuration not given here. ξPhe(βξ-Me) = CC(c1ccccc1)C(N)C(=O)O; GABA = NCCCC(=O)O

Experiments:
[1] = Primary qHTS for inhibitors of nuclear receptor binding SET domain protein 2 (NSD2) in an isogenic RCH-ACV NSD2 p.E1099K mutant (9B) (AID 1645876)
[2] = Primary qHTS for inhibitors of nuclear receptor binding SET domain protein 2 (NSD2) in an RCH-ACV wild type WT cells (2C) (AID 1645877)
Note: nearly all actives have a fitted effect of over 70% in size.

SMILES: COc1cc([C@H]2OC[C@@H]3[C@@H](c4ccc(O[C@@H]5O[C@H](CO)[C@@H](O)[C@H](O)[C@H]5O)c(OC)c4)OC[C@]23O)ccc1O
- Potency [1]: inactive
- Potency [2]: inactive

SMILES: C[C@@H]1O[C@@H](O[C@@H]2[C@@H](O)[C@@H](O)[C@H](O[C@@H]3[C@@H](O)[C@@H](O[C@]4(CO)O[C@H](CO)[C@@H](O)[C@@H]4OC(=O)/C=C/c4ccc(O)cc4)O[C@H](CO)[C@H]3OC(=O)/C=C/c3ccc(O)cc3)O[C@H]2C)[C@H](O)[C@H](O)[C@H]1O
- outcome [1]: inactive [at 9.23 µM]
- activity change, negative = cell killing [2]: 1.92% [at 9.23 µM]

SMILES: COc1ccc2c(c1)O[C@H](O[C@@H]1O[C@H](CO)[C@@H](O)[C@H](O)[C@H]1O)C(=O)N2
- Potency [1]: inactive
- Potency [2]: inactive

SMILES: CC(=O)N(O)CCCCCN1C(=O)CCC1=O
- Potency [1]: inactive
- Potency [2]: inactive

SMILES: CC(C)CC1NC(=O)C(C(C)c2ccccc2)NC(=O)C(C(C)C)NC(=O)C(C)NC(=O)CCCNC(=O)C(Cc2c[nH]c3ccccc23)NC(=O)C(C)NC1=O (stereo not drawn) (cyclo([GABA]AV[ξPhe(βξ-Me)]LAW); configuration not given here)
- Potency [1]: inactive
- Potency [2]: inactive

SMILES: CC1=C2C=C(CO)C(CO)CCC2(C)CCC1=O (stereo not drawn)
- Potency [1]: inactive
- Potency [2]: inactive

SMILES: CC1CCC2C(C(=O)O)=CC3CC(C)(C)CC132 (stereo not drawn)
- Potency [1]: inactive
- Potency [2]: inactive

SMILES: COC(=O)C1=CO[C@@H](O[C@@H]2O[C@H](CO)[C@@H](O)[C@H](O)[C@H]2O)[C@@H]2[C@@H](C(=O)OC)[C@@H](O)C(O)[C@H]12 (stereo partly drawn)
- Potency [1]: inactive
- Potency [2]: inactive

SMILES: CCS(=O)(=O)N1CCC([C@@H](C)n2c(C)c(C(=O)NCc3c(OC)cc(C)[nH]c3=O)c3ccccc32)CC1
- Potency [1]: inactive
- Potency [2]: inactive
